# What was measured:
# Assay in all cases: pooled miR-30 sensor sort-seq; sequence = guide strand
# Details in all cases: shRNA
# SULT1A2 = molecular target: SULT1A2
# SUN1 = molecular target: SUN1
# SURF1 = molecular target: SURF1
# SULT6B1 = molecular target: SULT6B1
# SYN3 = molecular target: SYN3
# SYBU = molecular target: SYBU
# SYCP2L = molecular target: SYCP2L
# SYT2 = molecular target: SYT2
# Further: reference of the scale not given here.
sequence,measurement,setting,value
TGGGACTTTGAACTCAAGGAAG,sensor-assay potency score (higher = more potent),SULT1A2,-1.59
TGAGGTCCACAGTCTCCTCTGG,sensor-assay potency score (higher = more potent),SULT1A2,-0.796
TTCTTCAGGGAGACAGCGCTGC,sensor-assay potency score (higher = more potent),SUN1,-0.739
ATGAGGTCCACAGTCTCCTCTG,sensor-assay potency score (higher = more potent),SULT1A2,-1
TTTGTTTGTGCTTCTGCGCTGT,sensor-assay potency score (higher = more potent),SUN1,0.665
TTGAAATACTGCATTATCCAGG,sensor-assay potency score (higher = more potent),SURF1,-0.184
TTCAGGGAGACAGCGCTGCTGG,sensor-assay potency score (higher = more potent),SUN1,-1.01
TATAATATGAACTTAACATTGT,sensor-assay potency score (higher = more potent),SULT6B1,-0.395
TTGTGGCAGATGCTTCTGCTGC,sensor-assay potency score (higher = more potent),SURF1,-1.64
TCTGTCAGCCTCACCATCCCAA,sensor-assay potency score (higher = more potent),SURF1,-0.843
TAATTCACTGACAATGTGGAGA,sensor-assay potency score (higher = more potent),SULT6B1,-0.0659
TCGAGTCACAGCATCCTGCAGG,sensor-assay potency score (higher = more potent),SUN1,-0.812
TATTCTCGAAGATAGACCCAGG,sensor-assay potency score (higher = more potent),SULT6B1,-0.373
TTTGTTGTTCTGGCCGCTCGGT,sensor-assay potency score (higher = more potent),SUN1,-0.815
TTCCACATGCTCTCCAATCAGC,sensor-assay potency score (higher = more potent),SYN3,-0.957
TCATCGAACAAATCTGTGCTGT,sensor-assay potency score (higher = more potent),SYBU,-0.248
TTTGGAGACAACAAGGTCGGCC,sensor-assay potency score (higher = more potent),SYN3,-0.0801
TTGGCCTCGTCTTCACTTGGGG,sensor-assay potency score (higher = more potent),SYN3,-0.142
TTTGCTGCTGTGGAGATCCGGA,sensor-assay potency score (higher = more potent),SYN3,-0.473
TCGATCACCAACAGGATCCTGG,sensor-assay potency score (higher = more potent),SYN3,-0.321
TTCTTTGTAGCTGATAATCATG,sensor-assay potency score (higher = more potent),SYCP2L,-1.28
TTAAACCACAGGTAGGATGTAG,sensor-assay potency score (higher = more potent),SURF1,-0.235
TAACAGTTTAAGAACAAACAAG,sensor-assay potency score (higher = more potent),SYBU,-1.43
TTCGATGACCTGTTTGAGCTGT,sensor-assay potency score (higher = more potent),SYBU,0.425
TCACCAACCATTCCAATCGTGC,sensor-assay potency score (higher = more potent),SYBU,-1.21
TTCCACTTTGATCTTTCCCATT,sensor-assay potency score (higher = more potent),SYN3,-1.45
TTGTAGGAGCCTGAGTTGCTAC,sensor-assay potency score (higher = more potent),SYBU,-1.24
TTCATCACCGCTTCCTTCGGAA,sensor-assay potency score (higher = more potent),SYCP2L,-0.0578
TTCCAGGTCTCGATAATGCCAG,sensor-assay potency score (higher = more potent),SURF1,-0.863
TTCTGAATCTGCTCGAAGGGGA,sensor-assay potency score (higher = more potent),SYT2,0.015
